Measurements: PubChem BioAssay (NCATS)
Records with an inconclusive call do not appear. Entries that show only a call come without a potency. A number with no mark means an inactive call. Activity calls are given as the source filed them. Unless noted, calls come from the whole dose curve; as a rule, active = well fitted curve in the direction sought with a large enough effect; inconclusive = small, poorly fitted or top-dose-only effect, or another doubt; inactive = no such curve, though single readings can be large; an effect the other way counts as inactive or inconclusive.

How the values were obtained:
[1] = target: Cytochrome P450 2C9 (Homo sapiens) (UniProt P11712); test: Cytochrome P450 family 2 subfamily C member 9 (CYP2C9) small molecule antagonists: luciferase biochemical (cell-free) qHTS assay (AID 1645842; active = well fitted curve in the direction sought with a large enough effect in the repeat runs; an effect the other way counts as inactive or inconclusive; note: nearly all actives have a fitted effect of over 55% in size; note: potency is the fitted concentration of half-maximal effect)
Chain of Cytochrome P450 2C9 (Homo sapiens) (P11712 whole entry, looked up): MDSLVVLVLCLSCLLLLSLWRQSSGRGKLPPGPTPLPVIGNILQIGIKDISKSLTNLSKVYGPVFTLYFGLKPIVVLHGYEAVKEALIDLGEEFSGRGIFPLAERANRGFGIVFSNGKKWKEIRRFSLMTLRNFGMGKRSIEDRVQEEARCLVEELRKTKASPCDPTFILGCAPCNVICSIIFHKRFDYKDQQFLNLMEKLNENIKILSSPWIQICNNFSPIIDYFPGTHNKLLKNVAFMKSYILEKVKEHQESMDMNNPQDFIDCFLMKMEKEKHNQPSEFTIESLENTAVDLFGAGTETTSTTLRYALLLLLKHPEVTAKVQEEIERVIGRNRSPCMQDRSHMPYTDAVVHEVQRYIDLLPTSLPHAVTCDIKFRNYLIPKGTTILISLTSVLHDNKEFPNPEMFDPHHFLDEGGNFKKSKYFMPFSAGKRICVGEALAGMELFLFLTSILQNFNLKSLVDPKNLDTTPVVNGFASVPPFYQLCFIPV
How it was run: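 P450-Glo CYP2C9 system: proluciferin substrate with enzyme in mix containing 0.4% BSA, 10 min at room temperature, then NADPH regeneration solution added and incubated 1 h at 37C. Detection reagent stopped reaction; luminescence read after 20 min as RLU.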

[2] = Primary qHTS for inhibitors of nuclear receptor binding SET domain protein 2 (NSD2) in an isogenic RCH-ACV NSD2 p.E1099K mutant (9B) (AID 1645876); note: nearly all actives have a fitted effect of over 70% in size
[3] = Primary qHTS for inhibitors of nuclear receptor binding SET domain protein 2 (NSD2) in an RCH-ACV wild type WT cells (2C) (AID 1645877); note: nearly all actives have a fitted effect of over 70% in size

Compound	Potency [1]	Potency [2]	Potency [3]
OCC(O)CS (stereo not given)	inactive	inactive	inactive
C=CCN1C[C@H](C(=O)N(CCCN(C)C)C(=O)NCC)C[C@@H]2c3cccc4[nH]cc(c34)C[C@H]21	inactive	inactive	inactive
CC(=O)Nc1ccc(C(=O)O)cc1	inactive	inactive	inactive
O=C(NCCCN1CCOCC1)c1ccc(Cl)cc1	inactive	inactive	inactive
NS(=O)(=O)c1cc(C2(O)NC(=O)c3ccccc32)ccc1Cl (stereo not given)	inactive	inactive	inactive
O=C1CC[C@@H](C(=O)O)N1	inactive	inactive	inactive
O=C(O)C(S)C(S)C(=O)O (stereo not given)	inactive	inactive	inactive
CCOC(=O)c1cccnc1	inactive	inactive	inactive
COc1cc(C(=O)NCCCCCC(=O)O)cc(OC)c1OC	inactive	inactive	inactive
C=CCNC(N)=S	inactive	inactive	inactive
NS(=O)(=O)c1cc2c(cc1C(F)(F)F)NCNS2(=O)=O	inactive	inactive	inactive
CCCCCC(C)N (stereo not given)	inactive	inactive	inactive
CC[C@H](C)[C@H](N)C(=O)O	inactive	inactive	inactive
O=C(c1ccccc1)C(O)c1ccccc1 (stereo not given)	inactive	inactive	inactive
COc1ccc(C(=O)NCc2ccc(OCCN(C)C)cc2)cc1OC	inactive	inactive	inactive
CC(N)CCCC(C)(C)O (stereo not given)	inactive	inactive	inactive
CC(=O)Oc1cccc(O)c1	inactive	inactive	inactive
Cc1c(C(=O)NCCO)[n+](=O)c2ccccc2n1[O-]	inactive	inactive	inactive
O[C@@H]1CO[C@H]2[C@@H]1OC[C@@H]2O	inactive	inactive	inactive
CCOc1cc(NC(C)=O)ccc1C(=O)OC	inactive	inactive	inactive

Compound	Potency [1]	Potency [2]	Potency [3]
CC(C)CCOC(=O)c1ccc(N(C)C)cc1	6.92 µM (active)	inactive	inactive
NC(N)=NS(=O)(=O)c1ccc(N)cc1	inactive	inactive	inactive
O=C(Cn1ccnc1[N+](=O)[O-])NCc1ccccc1	inactive	inactive	inactive
CCc1cccc(CC)c1NC(=O)CN(CC(=O)O)CC(=O)O	inactive	inactive	inactive
Cc1cccc(C)c1NC(=O)CC12CCCN1CCC2	inactive	inactive	inactive
CC(=O)Nc1cccc(O)c1	inactive	inactive	inactive
CC(=O)NCc1c(I)c(NC(C)=O)c(I)c(C(=O)O)c1I	inactive	inactive	inactive
c1ccc2[nH]ccc2c1	inactive	inactive	inactive
CN1C[C@@H]2C[C@H]1CN2c1cc2c(cc1F)c(=O)c(C(=O)O)cn2C1CC1	inactive	inactive	inactive
CCOc1ccc(C(=O)OCCN(CC)CC)cc1	inactive	inactive	inactive
Cc1cc(-n2nc3ccc(Cl)cc3n2)c(O)c(C(C)(C)C)c1	inactive	inactive	inactive
C[C@@H](N)C(=O)O	inactive	inactive	inactive
CCN(CC)C(=O)c1cccc(C)c1	inactive	inactive	inactive
COC(=O)c1ccc(O)cc1	inactive	inactive	inactive
COc1ccc(Cc2cnc(N)nc2N)cc1OC	inactive	inactive	inactive
CC(=O)Nc1ccc(OCCOCCOc2ccc(NC(C)=O)cc2)cc1	3.47 µM (active)	inactive	inactive
O=C(Cn1ccnc1[N+](=O)[O-])NCCO	inactive	inactive	inactive
Cn1c([N+](=O)[O-])cnc1COC(N)=O	inactive	inactive	inactive
O=C1C(c2[nH]c3ccccc3c2O)=Nc2ccccc21	inactive	inactive	inactive
CC[N+](CC)(CC(=O)Nc1c(C)cccc1C)Cc1ccccc1	inactive	inactive	inactive
